From the supplement of paper PMC7411054 come the findings set out here.

Common to all, as to settings: treatment time: 24 h
The subject of assay [1] is A549-GM130-SQSTM1. Put plainly: lowest phenotypically active concentration; higher = less potent. A digest of the protocol: (§1)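 Live-cell features were measured per well and normalised to solvent control wells after fifteen gene-edited A549, HepG2 and WPMY1 reporter lines had been treated for 24 h at 0.3, 1, 3 or 9 µM in four wells each. A condition was deviating when ≥3 of 4 wells sat beyond the 95th percentile of control Euclidean distances. It was reproducible when the median replicate Pearson correlation exceeded the 95th percentile of non-replicates. Phenotypic activity demanded both.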

The subject of assay [2] is A549-ACTB-RAB5A. Description: phenotypically active (imaging signature differs from DMSO and reproducible) at any of 0.3-9 uM (binary (1 = active, 0 = inactive)); higher = active. A digest of the protocol: as §1
The next assay has as its system A549-CANX-COX4. The assay is described as above. A digest of the protocol:
as §1

Assay [3] relates to A549-GM130-SQSTM1. Described as above. An outline of the steps:
as §1

A further assay relates to A549-TP53BP1-CLTA. Described as above. A digest of the protocol:
as §1

For a further assay, the system named is A549-TUBA1B-RELA. Described as above. A digest of the protocol:
as §1

In another assay the test system is HepG2-ACTB-RAB5A. Described as above. An outline of the steps:
as §1

A further assay relates to HepG2-CANX-COX4. The assay is described as above. A digest of the protocol:
as §1

In a further assay the test system is HepG2-GM130-SQSTM1. The assay is described as above. A digest of the protocol: as §1
A further assay concerns HepG2-TP53BP1-CLTA. The description is as above. A digest of the protocol:
as §1

Another assay concerns HepG2-TUBA1B-RELA. The description is as above. An outline of the steps: as §1
The test system of assay [4] is WPMY1-ACTB-RAB5A. Described as above. A digest of the protocol:
as §1

The test system of a further assay is WPMY1-CANX-COX4. The assay is described as above. An outline of the steps:
as §1

The test system of assay [5] is WPMY1-GM130-SQSTM1. The description is as above. A digest of the protocol: as §1
A further assay relates to WPMY1-TP53BP1-CLTA. The description is as above. An outline of the steps:
as §1

For a further assay, the system named is WPMY1-TUBA1B-RELA. Described as above. An outline of the steps: as §1
The subject of assay [6] is A549-ACTB-RAB5A. Description: lowest phenotypically active concentration; higher = less potent. A digest of the protocol: as §1
Assay [7] concerns WPMY1-ACTB-RAB5A. Described as above. An outline of the steps: as §1
Assay [8] relates to WPMY1-GM130-SQSTM1. Described as above. An outline of the steps: as §1

For `COc1ccc(CCc2nc3c(C)c(-c4c(C)noc4C)c(C)cc3n2CCN2CCOCC2)cc1`, the “lowest phenotypically active concentration” value in the assay with A549-GM130-SQSTM1 [1] came to 9 µM. The phenotypically active is 0 (inactive) with A549-ACTB-RAB5A [2]; 0 (inactive) in the assay on A549-CANX-COX4; 1 (active) with A549-GM130-SQSTM1 [3]; 0 (inactive) in the assay on A549-TP53BP1-CLTA; 0 (inactive) in the assay on A549-TUBA1B-RELA; 0 (inactive) in the assay on HepG2-ACTB-RAB5A. Besides, the phenotypically active with HepG2-CANX-COX4, in the assay with HepG2-GM130-SQSTM1, in the assay with HepG2-TP53BP1-CLTA, in the assay with HepG2-TUBA1B-RELA, in the assay on WPMY1-ACTB-RAB5A [4] and in the assay on WPMY1-CANX-COX4 was 0 (inactive) throughout. Further, the phenotypically active in the assay on WPMY1-GM130-SQSTM1 [5], in the assay on WPMY1-TP53BP1-CLTA and with WPMY1-TUBA1B-RELA was 0 (inactive) in each case.
As for `N=C1NC(=O)/C(=C\c2ccc(O)cc2)S1` [Mirin], the “lowest phenotypically active concentration” value with A549-ACTB-RAB5A [6] and in the assay on WPMY1-ACTB-RAB5A [7] was 9 µM each time. Also, the phenotypically active in the assay on A549-ACTB-RAB5A [2] is 1 (active); in the assay on A549-CANX-COX4, 0 (inactive); in the assay on A549-GM130-SQSTM1 [3], 0 (inactive); in the assay with A549-TP53BP1-CLTA, 0 (inactive); with A549-TUBA1B-RELA, 0 (inactive); in the assay on HepG2-ACTB-RAB5A, 0 (inactive). Also, the phenotypically active in the assay with HepG2-CANX-COX4 was 0 (inactive); in the assay with HepG2-GM130-SQSTM1 it was 0 (inactive); in the assay with HepG2-TP53BP1-CLTA, 0 (inactive); with HepG2-TUBA1B-RELA, 0 (inactive); in the assay with WPMY1-ACTB-RAB5A [4] it was 1 (active); in the assay on WPMY1-CANX-COX4, 0 (inactive). Besides, the phenotypically active with WPMY1-GM130-SQSTM1 [5], with WPMY1-TP53BP1-CLTA and in the assay on WPMY1-TUBA1B-RELA was 0 (inactive) each time.
On to `CC(C)(C(=O)c1cccnc1)c1cccnc1` [metyrapone], for which the “lowest phenotypically active concentration” value in the assay with A549-GM130-SQSTM1 [1] is 9 µM. For the same compound, the phenotypically active was 0 (inactive) in the assay with A549-ACTB-RAB5A [2]; 0 (inactive) in the assay with A549-CANX-COX4; 1 (active) in the assay with A549-GM130-SQSTM1 [3]; 0 (inactive) in the assay with A549-TP53BP1-CLTA; 0 (inactive) in the assay on A549-TUBA1B-RELA; 0 (inactive) in the assay on HepG2-ACTB-RAB5A. In addition, the phenotypically active in the assay on HepG2-CANX-COX4, in the assay with HepG2-GM130-SQSTM1, in the assay with HepG2-TP53BP1-CLTA, in the assay on HepG2-TUBA1B-RELA, with WPMY1-ACTB-RAB5A [4] and in the assay with WPMY1-CANX-COX4 was 0 (inactive) throughout. Further, the phenotypically active with WPMY1-GM130-SQSTM1 [5], in the assay with WPMY1-TP53BP1-CLTA and in the assay with WPMY1-TUBA1B-RELA was 0 (inactive) in each case.
Consider `C=C1CC[C@H](O)C/C1=C\C=C1\CCC[C@]2(C)[C@@H]([C@H](C)/C=C/[C@H](C)C(C)C)CC[C@@H]12` [Calciferol], for which, in the assay on A549-GM130-SQSTM1 [1], the “lowest phenotypically active concentration” value was 9 µM. The phenotypically active with A549-ACTB-RAB5A [2] is 0 (inactive); with A549-CANX-COX4, 0 (inactive); in the assay on A549-GM130-SQSTM1 [3] it was 1 (active); with A549-TP53BP1-CLTA, 0 (inactive); with A549-TUBA1B-RELA it was 0 (inactive); in the assay with HepG2-ACTB-RAB5A, 0 (inactive). Further, the phenotypically active in the assay with HepG2-CANX-COX4, in the assay on HepG2-GM130-SQSTM1, in the assay on HepG2-TP53BP1-CLTA, with HepG2-TUBA1B-RELA, in the assay with WPMY1-ACTB-RAB5A [4] and in the assay on WPMY1-CANX-COX4 was 0 (inactive) throughout. Moreover, the phenotypically active in the assay on WPMY1-GM130-SQSTM1 [5], with WPMY1-TP53BP1-CLTA and in the assay on WPMY1-TUBA1B-RELA was 0 (inactive) throughout.
On to `OCCOCCN1CCN(C2=Nc3ccccc3Sc3ccccc32)CC1` [Quetiapine hemifumarate], for which the “lowest phenotypically active concentration” value in the assay with A549-GM130-SQSTM1 [1] was determined as 9 µM. The phenotypically active in the assay on A549-ACTB-RAB5A [2] was 0 (inactive); in the assay on A549-CANX-COX4 it was 0 (inactive); in the assay with A549-GM130-SQSTM1 [3] it was 1 (active); with A549-TP53BP1-CLTA, 0 (inactive); in the assay on A549-TUBA1B-RELA it was 0 (inactive); in the assay on HepG2-ACTB-RAB5A it was 0 (inactive). Besides, the phenotypically active in the assay on HepG2-CANX-COX4, with HepG2-GM130-SQSTM1, with HepG2-TP53BP1-CLTA, in the assay with HepG2-TUBA1B-RELA, in the assay on WPMY1-ACTB-RAB5A [4] and in the assay on WPMY1-CANX-COX4 was 0 (inactive) in each case. Further, the phenotypically active in the assay on WPMY1-GM130-SQSTM1 [5], in the assay on WPMY1-TP53BP1-CLTA and in the assay on WPMY1-TUBA1B-RELA was 0 (inactive) in each case.
`CC(=O)S[C@@H]1CC2=CC(=O)CC[C@]2(C)[C@H]2CC[C@@]3(C)[C@@H](CC[C@@]34CCC(=O)O4)[C@H]12` [spironolactone]: the “lowest phenotypically active concentration” value in the assay on A549-ACTB-RAB5A [6] and in the assay with WPMY1-GM130-SQSTM1 [8] was 9 µM each time. Also, the phenotypically active with A549-ACTB-RAB5A [2] was 1 (active); in the assay with A549-CANX-COX4, 0 (inactive); with A549-GM130-SQSTM1 [3], 0 (inactive); in the assay with A549-TP53BP1-CLTA, 0 (inactive); in the assay on A549-TUBA1B-RELA it was 0 (inactive); in the assay with HepG2-ACTB-RAB5A it was 0 (inactive). For the same compound, the phenotypically active in the assay with HepG2-CANX-COX4, in the assay with HepG2-GM130-SQSTM1, in the assay on HepG2-TP53BP1-CLTA, in the assay on HepG2-TUBA1B-RELA, with WPMY1-ACTB-RAB5A [4] and in the assay with WPMY1-CANX-COX4 was 0 (inactive) in each case. Besides, the results for the phenotypically active in the assay with WPMY1-GM130-SQSTM1 [5], in the assay on WPMY1-TP53BP1-CLTA and in the assay with WPMY1-TUBA1B-RELA were 1 (active), 0 (inactive) and 0 (inactive), respectively.
